# Counter-ions that a name gives are not always drawn. ± gives the standard deviation of the averaged measurements.
# Tested on: mESC LDLR-Dup GFP reporter (SpCas9 MH-deletion repair)
# Assay: fraction of GFP+ cells relative to DMSO control (fold change); higher = more MH-deletion repair to in-frame LDLR (or more editing)
# Conditions: 2 µM; 7 days post-transfection
row,SMILES,fraction of GFP+ cells
1,Cc1nc(=O)c2cc(CN(C)c3ccc(C(=O)N[C@@H](CCC(=O)O)C(=O)O)s3)ccc2[nH]1 [Raltitrexed],2.3 ± 1
2,"CC(C)OC(=O)[C@H](C)N[P@](=O)(OC[C@H]1O[C@@H](n2ccc(=O)[nH]c2=O)[C@](C)(F)[C@@H]1O)Oc1ccccc1 [Sofosbuvir (PSI-7977, GS-7977)]",1.03 ± 0.4
3,CN(C)CCCCC(=O)Nc1ccc(NC(=S)NC(=O)c2ccc(C(C)(C)C)cc2)cc1 [Tenovin-6],0.625 ± 0.2
4,CCN1C(=O)CNc2ncc(-c3ccc(-c4nc[nH]n4)nc3C)nc21,0.696 ± 0.12
5,CCCCCOC(=O)Nc1nc(=O)n([C@@H]2O[C@H](C)[C@@H](O)[C@H]2O)cc1F [Capecitabine],0.922 ± 0.39
6,CSc1ccc(C(=O)/C=C/c2cc(C)c(OC(C)(C)C(=O)O)c(C)c2)cc1 [Elafibranor],1.63 ± 0.59
7,NCCOc1cc(C(=O)Nc2cc(OCCN)c3ccccc3n2)nc(C(=O)Nc2cc(OCCN)c3ccccc3n2)c1 [Pyridostatin Trifluoroacetate Salt],0.824
8,COc1cc(Br)c(Nc2nc(-c3c(C)nc4ncccn34)cs2)c(Br)c1,0.111 ± 0.028
9,NC(=O)c1cc(F)cc2c1C(=O)N(C1CCN(C3CCC(F)(F)CC3)CC1)C2,0.792 ± 0.12
10,Cc1cccc(Nc2cc(Cl)nc(SCC(=O)O)n2)c1C,1.56 ± 0.58
11,CCn1cc(-c2ccnc3[nH]c(-c4cccc(CN(C)C)c4)cc23)c(-c2ccc(NC(=O)N(C)C)cc2)n1,0.251 ± 0.13
12,COc1cc2ncnc(-n3nc(-c4ccccn4)nc3N)c2cc1OC,0.973 ± 0.34
13,CCCCCCCCCC(=O)N[C@@H](Cc1c[nH]c2ccccc12)C(=O)N[C@H](CC(N)=O)C(=O)N[C@@H](CC(=O)O)C(=O)N[C@@H]1C(=O)NCC(=O)N[C@@H](CCCN)C(=O)N[C@@H](CC(=O)O)C(=O)N[C@H](C)C(=O)N[C@@H](CC(=O)O)C(=O)NCC(=O)N[C@H](CO)C(=O)N[C@@H]([C@H](C)CC(=O)O)C(=O)N[C@@H](CC(=O)c2ccccc2N)C(=O)O[C@@H]1C [Daptomycin],1.25 ± 0.27
14,CN(C)c1ccc(-c2nc3ncc(Cl)c(N4CCN(CC(=O)Nc5nccs5)CC4)c3[nH]2)cc1,0.872 ± 0.39
15,N#Cc1c(Oc2ccc(F)c(NC(=O)Cc3cccc(C(F)(F)F)c3)c2)ccc2nc(NC(=O)C3CC3)sc12,0.727 ± 0.25
16,O=C(NCC1(c2nc(-c3ccccc3)cs2)CCOCC1)c1cccc(-c2noc(C(F)(F)F)n2)c1,0.752 ± 0.12
17,CN(CCOc1ccc(CC2SC(=O)NC2=O)cc1)c1ccccn1 (centres undefined) [Rosiglitazone],1.48 ± 0.26

row,SMILES,fraction of GFP+ cells
1,C[C@@H](N)[C@H]1CC[C@H](C(=O)Nc2ccncc2)CC1,1.31 ± 0.91
2,CN(CCOc1ccc(CC2SC(=O)NC2=O)cc1)c1ccccn1 (centres undefined) [Rosiglitazone maleate],1.52 ± 0.23
3,OCc1ccc(-c2ccc(-c3ccc(CO)s3)o2)s1,0.657 ± 0.23
4,Nc1[nH]cnc2ncnc1-2 [Adenine sulfate],1.1 ± 0.025
5,O=C(NC(NC(=S)Nc1ccc(F)c([N+](=O)[O-])c1)C(Cl)(Cl)Cl)C(c1ccccc1)c1ccccc1 (centres undefined),0.561 ± 0.13
6,COc1ccc(S(=O)(=O)NCc2ccc(C(=O)NCCc3ccc(Cl)cn3)cc2)cc1,0.936 ± 0.16
7,Nc1[nH]cnc2ncnc1-2 [Adenine HCl],1.31 ± 0.32
8,Cc1nc(N)sc1-c1ccnc(Nc2ccc(N3CCOCC3)cc2)n1,0.334 ± 0.28
9,CC(C)NC(=O)COc1cccc(-c2nc(Nc3ccc4[nH]ncc4c3)c3ccccc3n2)c1,1.21 ± 1.4
10,N=C1NC(=O)/C(=C/c2ccc(O)cc2)S1 [Mirin],0.862 ± 0.2
11,CC(C)OC(=O)C(C)(C)Oc1ccc(C(=O)c2ccc(Cl)cc2)cc1 [Fenofibrate],1.96 ± 0.19
12,CC(C)(Oc1ccc(C2CC2(Cl)Cl)cc1)C(=O)O (centres undefined) [Ciprofibrate],1.74 ± 0.1
13,CCc1nc(N)nc(N)c1-c1ccc(Cl)cc1 [Pyrimethamine],1.5 ± 1.2
14,C=C1CC[C@H](O)C/C1=C/C=C1\CCC[C@]2(C)[C@@H]([C@H](C)/C=C/[C@H](C)C(C)C)CC[C@@H]12 [Vitamin D2],1.43 ± 0.26
15,COc1ccc(-c2oc3c(CC=C(C)C)c(O[C@@H]4O[C@H](CO)[C@@H](O)[C@H](O)[C@H]4O)cc(O)c3c(=O)c2O[C@@H]2O[C@@H](C)[C@H](O)[C@@H](O)[C@H]2O)cc1 [Icariin],1.26 ± 0.2
16,Nc1nc(N)c(N=O)c(OCC2CCCCC2)n1,0.999 ± 0.11
17,CN(C)CCNC(=O)c1cccn2c(=O)c3cc4ccccc4cc3nc12,1.06 ± 0.28

# — the supplement of paper PMC8387472
